We go through 45 sequences from paper PMC7819943, “Rice protein-binding microarrays: a tool to detect cis-acting elements near promoter regions in rice”.

The full ranking holds about 39,000 sequences; the median of “fluorescence intensity (a.u.)” is about 4,300, and the highest 2% start at about 39,000. The sample holds the highest values, similar sequences and a random draw of the others, so the mix is not that of the screen.

This assay has as its target T1, OsSMF1 (Oryza sativa, UniProt Q6ZLB0 1-436).
T1 sequence: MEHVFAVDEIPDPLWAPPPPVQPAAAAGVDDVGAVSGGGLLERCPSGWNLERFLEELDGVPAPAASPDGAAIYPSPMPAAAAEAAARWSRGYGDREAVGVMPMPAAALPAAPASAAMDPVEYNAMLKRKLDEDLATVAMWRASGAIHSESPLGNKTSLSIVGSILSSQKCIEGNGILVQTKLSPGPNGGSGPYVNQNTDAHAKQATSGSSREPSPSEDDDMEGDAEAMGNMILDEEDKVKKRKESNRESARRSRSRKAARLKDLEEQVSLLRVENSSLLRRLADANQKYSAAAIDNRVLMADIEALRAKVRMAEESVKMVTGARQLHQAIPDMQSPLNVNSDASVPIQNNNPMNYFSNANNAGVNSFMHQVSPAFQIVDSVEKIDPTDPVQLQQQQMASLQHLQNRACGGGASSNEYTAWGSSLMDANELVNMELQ
Nature of the assay: protein-binding microarray (RPBM); PBS, 2% BSA, 51.3 ng/ul salmon testes DNA, 50 uM zinc acetate, 200 nM TF, 25 C, 1 h; high values mean tight binding. To be noted: protein: recombinant; tags: N-terminal polyhistidine and DsRed monomer fusion (pET32a); chain copies: 2; label: CyDye5-dUTP incorporated in the synthesized complementary strand; 3' TTTTT single-stranded linker to array surface; dsDNA, one strand shown. Put shortly: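 Binding signal here means per-feature fluorescence intensity in arbitrary units. The values were read on an Axon 4000B scanner after a custom Agilent array, double-stranded by primer extension with Cy5-dUTP, was incubated with 200 nM protein at 25 °C for 1 h in PBS with 2% BSA, salmon testes DNA and 50 µM zinc acetate, then washed. The proteins were transcription factors with an N-terminal polyhistidine tag and DsRed, expressed in E. coli BL21-CodonPlus and purified on Ni–NTA.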
With “ACTCGCCTGGAAACCGTGAGATGAATTTATTAAGCCTAATCGGAGTCACCTAGTGCAG”, the binding signal is 3930 fluorescence intensity (a.u.).

On to “TACCTTACCTGTACGGCAGGCATGCATGTTACTCCAGTAGCGGAGTCACCTAGTGCAG”, for which the binding signal is 39800 fluorescence intensity (a.u.).

Regarding “TGGCCCATCAGAGTCAGAGCCGCCGCCGACTCCAGATTCCCGGAGTCACCTAGTGCAG”, the binding signal was 3220 fluorescence intensity (a.u.).

As for “TCCCTTGGCAGTATAGGTGGGTGGTTTTGCTTACGTGGCACGGAGTCACCTAGTGCAG”, the binding signal was 40000 fluorescence intensity (a.u.). Consider “CAATCCAACCGTCGTCGCGCCGCACACCGGCCACCCACCCCGGAGTCACCTAGTGCAG”, for which the binding signal is 20700 fluorescence intensity (a.u.). “CGTCTCATTCTCTCTCCACATTTCCTTTTGATCCCTTCTCCGGAGTCACCTAGTGCAG”: the binding signal is 24300 fluorescence intensity (a.u.). “TTGGCGTGACTAGGCGCAATTTCTGCAAATTGGAGCTCGGCGGAGTCACCTAGTGCAG”: the binding signal was 7820 fluorescence intensity (a.u.). Consider “ATGTCGCTGTGGCTCATCCGGCCCAAGCCCATTTCCCCACCGGAGTCACCTAGTGCAG”, for which the binding signal was 29500 fluorescence intensity (a.u.).

Regarding “GAAGTGGCGGCCCTTGGCGGAGAGAATGGCATGGCGAGAGCGGAGTCACCTAGTGCAG”, the binding signal was 65100 fluorescence intensity (a.u.). “CAAAGCGGCCCAACAATGAACACGTCACTTGTATTCACTACGGAGTCACCTAGTGCAG”: the binding signal was 7510 fluorescence intensity (a.u.). Next, “TACTTTATTTTGATTTTCGTGGGAGGTGACGTGGGCGCTTCGGAGTCACCTAGTGCAG”: 19300 fluorescence intensity (a.u.); “TTCATAAAACTCCACCTGATCCGAATTACTCTACCAATAACGGAGTCACCTAGTGCAG”: 4490 fluorescence intensity (a.u.). For the sequence “ACCCACACCTCGTCCCCGTCACCTCCTATATCATCGTCATCGGAGTCACCTAGTGCAG”, the binding signal is 6470 fluorescence intensity (a.u.). Then “CCGCGCTCACCTGCCGGGCGTGGCGCGCCGCGGTGGCCTCCGGAGTCACCTAGTGCAG”, with 3140 fluorescence intensity (a.u.). As for “CTGCACATAATAACGTGGATGAATCTTAAACGTCCATTTACGGAGTCACCTAGTGCAG”, the binding signal is 47100 fluorescence intensity (a.u.). Turning to “TGACCTAGCTAGCTACCTTTTCCCTCTTCCATCACATATACGGAGTCACCTAGTGCAG”, the binding signal was 3800 fluorescence intensity (a.u.). Regarding “TCCTCCAGATGTTACAGTCTCCGAATTTCAGTGATGTCACCGGAGTCACCTAGTGCAG”, the binding signal was 11800 fluorescence intensity (a.u.).

Turning to “CACTGTCCATCCATGGTGGTGGTCAGACAACCCCAGCACACGGAGTCACCTAGTGCAG”, the binding signal is 3990 fluorescence intensity (a.u.). With “CATATATATCTGACTAAAACGGTATATGTTGCACGTAGTGCGGAGTCACCTAGTGCAG”, the binding signal was 3360 fluorescence intensity (a.u.). Then “ACTCTGCCGGCAGGCGTACGTGTGTCCCGGCATTTGGTCGCGGAGTCACCTAGTGCAG”, with 4500 fluorescence intensity (a.u.); and “CGGTGGCGGGAACATGTGGGCGGTGGCAGGAGTGCAGGTGCGGAGTCACCTAGTGCAG”, with 3810 fluorescence intensity (a.u.); and “TTAACGTGTACCACTACATGCATGCAGTGACGACAGTCAGCGGAGTCACCTAGTGCAG”, with 3150 fluorescence intensity (a.u.). Turning to “AATAAGTAAGGTGGTTTTAAAATTTGGGGAGAGCTAACAGCGGAGTCACCTAGTGCAG”, the binding signal is 39100 fluorescence intensity (a.u.).

Regarding “CGACATTAAAGATTATGAATATTATGGGCAAATATAGGTCCGGAGTCACCTAGTGCAG”, the binding signal is 57600 fluorescence intensity (a.u.). Next, “CCCCACCACCTCATCGATCCGCGCCACCACCCAACCCACCCGGAGTCACCTAGTGCAG”: 4250 fluorescence intensity (a.u.).

“ACCGCATCACATCAAGCATCCACCAACCAACCCAACAACACGGAGTCACCTAGTGCAG”: the binding signal was 3910 fluorescence intensity (a.u.). Then “CAGACAGACACAGAGAGATCGATATCAACATGCTTTAGTCCGGAGTCACCTAGTGCAG”, with 3710 fluorescence intensity (a.u.); and “ATGAAAGGGAATGTGTGGTGGAGGAGGTGGCTGAGAGATTCGGAGTCACCTAGTGCAG”, with 3340 fluorescence intensity (a.u.). Then “AAAGTAGTTTTACACGTAAATCGGGCGCTGACGTTATCAGCGGAGTCACCTAGTGCAG”, with 5310 fluorescence intensity (a.u.); and “GTCCTCATCCTAGGTAAAATAACCACGTCATCTCACAGGTCGGAGTCACCTAGTGCAG”, with 20700 fluorescence intensity (a.u.). Consider “CAGATCGGCAGACCAGACCACGTGTACACCCAACACGAGGCGGAGTCACCTAGTGCAG”, for which the binding signal was 8390 fluorescence intensity (a.u.). Next, “ACCAACCAACCAACCAACCAACCAAGCCTCCCAACTCCATCGGAGTCACCTAGTGCAG”: 3810 fluorescence intensity (a.u.); “ATGATTTATTATGTTCTGCCCTTCTTTGTTGTGACAAAGTCGGAGTCACCTAGTGCAG”: 3900 fluorescence intensity (a.u.).

Regarding “AGTAATTAAAATTTAAGAGGCAAAATTACGTGTGAATTTGCGGAGTCACCTAGTGCAG”, the binding signal was 4130 fluorescence intensity (a.u.). As for “TTAATTAATTAACGTATGTACTCAGGAATTATATATAATACGGAGTCACCTAGTGCAG”, the binding signal was 35600 fluorescence intensity (a.u.). Then “TGCTGTCGATGTGCTTATCTTTCGATTTATTCCTCTCATCCGGAGTCACCTAGTGCAG”, with 3200 fluorescence intensity (a.u.). Next, “TTATCTCCAATTTAAGCAACCAGAGGAATATATATGCTTGCGGAGTCACCTAGTGCAG”: 53500 fluorescence intensity (a.u.); “GAGGTGGGGTGGCTTAGTGACCTCGTGTCGTAGATTGGATCGGAGTCACCTAGTGCAG”: 4900 fluorescence intensity (a.u.); “CTAATTGAAATCACAAATGCTGAGTTGCTGACATGCACCACGGAGTCACCTAGTGCAG”: 4570 fluorescence intensity (a.u.). For “TGAGCCCATTCTATCTTGTACCAATTTGTGGGATATGGCCCGGAGTCACCTAGTGCAG”, the binding signal is 41000 fluorescence intensity (a.u.). With “TTCATATTTATTTGATGACGTGGCTAATCCTGGTCGGATCCGGAGTCACCTAGTGCAG”, the binding signal is 40700 fluorescence intensity (a.u.). Then “CTCCAAATTAGTATCCAAACATCCGATGTGACATGGACTTCGGAGTCACCTAGTGCAG”, with 4370 fluorescence intensity (a.u.); and “GCCTCCACCTCGCTGCTGCTCCGCCAGCTAGTAGCCGCCACGGAGTCACCTAGTGCAG”, with 3350 fluorescence intensity (a.u.).

Consider “AGCGAGAGAAGATGCTGACGTGGCATCATGACATGTGGGGCGGAGTCACCTAGTGCAG”, for which the binding signal is 19300 fluorescence intensity (a.u.).

Turning to “GATGACGACGGCGATGACGGCGGGGCGGTTTGGAGCGGGGCGGAGTCACCTAGTGCAG”, the binding signal is 4720 fluorescence intensity (a.u.).
